Reference: PubChem BioAssay AID624296 (National Center for Advancing Translational Sciences (NCATS), 2012)
The whole screen tested about 350,000 compounds, of which about 9,900 (2.8%) were called active. Roughly 15% stayed inconclusive and do not appear here. Calls follow the shape of the dose curve; as a rule, active = well fitted activation curve with a large enough effect; inconclusive = small, poorly fitted or top-dose-only effect; inactive = no such curve, though single readings can be large or run the other way. This excerpt belongs to a sample that is enriched for actives.

Assay: A quantitative high throughput screen for small molecules that induce DNA re-replication in MCF 10a normal breast cells. Also: nearly all actives have a fitted effect of over 50% in size. As to activity, positive = re-replication: % of control where 0% means no effect.
Details: MCF 10A DNA re-replication, Hoechst nuclear intensity, 48 h; series mostly up to 46.1 µM; activity, positive = re-replication: at the top concentration
Potency is read from the fitted curve at half-maximal effect.

SMILES	activity, positive = re-replication	Potency
Cc1ccc(N2C(=O)S/C(=C/c3cn(C)c4ccccc34)C2=O)cc1	11.6% (inactive)	
Cc1ccc2c(CN3CCN(S(=O)(=O)c4ccccc4C(F)(F)F)CC3)cc(=O)oc2c1	0.766% (inactive)	
Cc1ccc(CNC(=O)CCNC(=O)Cn2ccc3ccccc3c2=O)cc1	-0.229% (inactive)	
C[C@@H]1CN([C@@H](C)CO)C(=O)c2cccc(NS(=O)(=O)c3ccc(F)cc3)c2O[C@H]1CN(C)C(=O)NC1CCCCC1	2.38% (inactive)	
COc1ccccc1C(=O)c1ccccc1C(=O)c1ccccc1	14.2% (inactive)	
COc1ccc(NC(=O)CN(C)CC(=O)Nc2cccc(C(F)(F)F)c2)cc1	0.322% (inactive)	
CCCN1CCn2c3c(c4cc(Br)ccc42)CCCC31 (stereo not drawn)		23.1 µM (active)
COc1cccc(C(=O)NNC(=O)/C=C/c2ccccc2)c1	3.32% (inactive)	
COc1cccc(/C=C/C(=O)OCC(=O)N2CCN(c3ccccc3)CC2)c1	5.15% (inactive)	
COc1ccc(/C(C)=N/NC(=O)CCC(=O)Nc2ccc(Cl)cc2Cl)c(OC)c1	-1.1% (inactive)	
CCCOc1ccc(C(=O)NCCc2ccccc2)cc1	16.5% (inactive)	
COc1ccc2oc(N)nc2c1	0.24% (inactive)	
COc1ccccc1N1CCN(S(=O)(=O)c2ccc(Cl)cc2)CC1	14.9% (inactive)	
O=C1C=C(c2cccc(Br)c2)C[C@@H](c2ccc(F)cc2)C1	5.52% (inactive)	
O=C1NN(c2ccccc2)C(=O)/C1=C/c1ccc(-c2cccc(C(=O)O)c2)o1	10.3% (inactive)	
COc1ccc(Nc2ccc3ccccc3c2)cc1		23.1 µM (active)
COc1cc(C2C(C(=O)c3ccc(C)o3)=C(O)C(=O)N2Cc2cccnc2)ccc1O (stereo not drawn)	-2.92% (inactive)	
NC(=O)c1c(Nc2nc3c(F)cccc3s2)sc2c1CCCC2		20.6 µM (active)
Cc1noc(C)c1COc1ccc(C(=O)NCCOc2ccccc2)cc1	-5.83% (inactive)	
O=C(CSc1nc2[nH]ncc2c(=O)[nH]1)Nc1ccc(F)cc1	1.6% (inactive)	
NC(=O)Nc1ccc(C(=O)OCC(=O)NC2CCCc3ccccc32)cc1 (stereo not drawn)	3.28% (inactive)	
COc1ccccc1C(=O)NCC(=O)OCC(=O)Nc1nnc(-c2ccccc2)o1	-0.4% (inactive)	
CCOC(=O)CNC(=O)N1c2ccccc2Sc2ccccc21	-0.866% (inactive)	
CCc1cccc(NC(=O)COC(=O)c2cc(=O)c3ccccc3o2)c1	-1.43% (inactive)	
COc1ccc(-c2nc3n(c2Br)CCC3)cc1	-5.29% (inactive)	
COc1ccccc1CSc1ncc(-c2ccc([N+](=O)[O-])cc2)[nH]1		11.6 µM (active)

SMILES	activity, positive = re-replication	Potency
CCOC(=O)C1=C(CN2CCc3ccccc32)NC(=O)NC1c1ccc(Cl)cc1 (stereo not drawn)		14.6 µM (active)
O=C(NCCC1CCCCN1S(=O)(=O)c1ccc(F)cc1)C(=O)NC1CC1 (stereo not drawn)	0.164% (inactive)	
COC(=O)c1ccccc1NC(=O)CSc1nc2c(c(=O)[nH]1)CCC2	-2.45% (inactive)	
O=C(Nc1ccc(Cl)cc1)c1cc2nc(C3CC3)cc(C(F)(F)F)n2n1		16.4 µM (active)
CCC1=C(C(=O)OC)C(c2cc(OC)ccc2OC)C(C#N)=C(N)O1 (stereo not drawn)	5.44% (inactive)	
CCN(C(=O)CSc1nnnn1-c1ccc(OC)cc1)C1CCS(=O)(=O)C1 (stereo not drawn)	5% (inactive)	
C=CCOC(=O)C1=C(C)NC(SCC(=O)OCC)=C(C#N)C1c1ccc(C)cc1 (stereo not drawn)	-0.999% (inactive)	
O=c1cc(N2CCN(Cc3ccccc3)CC2)c(-c2ccccc2)n[nH]1	1.62% (inactive)	
CN1CCN(c2ccc(NC(=O)c3ccccc3)cc2)CC1	9.59% (inactive)	
CCOc1ccccc1C1C(C(=O)OC)=CN(C)C=C1C(=O)OC		14.6 µM (active)
CS(=O)(=O)c1ccc(C(=O)NNC(=O)c2cccs2)cc1	-4.4% (inactive)	
CCN(CC)CCCNC(=O)c1ccc2c(=O)n(Cc3ccc4c(c3)OCO4)c(=S)[nH]c2c1		23.1 µM (active)
O=C1OC[C@@H]2CCCN2C(=O)[C@H](CC(=O)N(CCO)Cc2ccccc2)C/C=C\CC[C@@H]1Cc1ccc(F)cc1	2.42% (inactive)	
O=C(CCl)Nc1ccc(Sc2ccc(NC(=O)CCl)cc2)cc1		6.51 µM (active)
NC(=O)C1(Nc2ccc([N+](=O)[O-])cc2)CCCC1	-29.5% (inactive)	
O=C(Nc1nc(-c2ccncc2)cs1)C1COc2ccccc2O1 (stereo not drawn)	3.86% (inactive)	
O=c1[nH]nc(SCCS(=O)(=O)c2ccc(F)cc2)n1-c1ccccc1C(F)(F)F		18.4 µM (active)
CCCCn1c(=S)[nH]c2ccccc2c1=O	10.2% (inactive)	
COc1ccccc1C1C2=C(COC2=O)Nc2cc3c(cc21)OCO3 (stereo not drawn)	-4.62% (inactive)	
O=C(Nc1cc(-c2ccccc2)nn1-c1ccccc1F)c1ccc([N+](=O)[O-])cc1	8.57% (inactive)	
N/C(=N\OC(=O)c1ccc2c(c1)OCO2)c1ccc(Br)cc1	0.704% (inactive)	
O=C(Cn1nnc(-c2ccccc2)n1)NC(=O)NC1CCCC1	1.62% (inactive)	
Cc1ccc(S(=O)(=O)c2c(COC(=O)c3cccc(Cl)c3)c(-c3ccccc3)nn2C)cc1	10.6% (inactive)	
O=C(N/N=C/c1ccc(O)c2ccccc12)c1cccnc1	18.5% (inactive)	
CS(=O)(=O)c1ccc2nc(NC(=O)c3ccc(N4CCCC4=O)cc3)sc2c1	-12.8% (inactive)	
Cc1cccc(OCc2nnc(SCc3nc4cc(C(F)(F)F)ccc4c(=O)[nH]3)o2)c1		5.8 µM (active)

SMILES	activity, positive = re-replication	Potency
O=C(NN=Cc1ccc(N2CCOCC2)cc1)c1cc2ccccc2cc1O	13.2% (inactive)	
CCS(=O)(=O)C1=NSC2=NC(=O)/C(=C\c3ccc(OS(=O)(=O)c4ccccc4)cc3)C(=N)N21	-5.59% (inactive)	
Cc1nnc(N/N=C/c2ccccn2)[nH]c1=O		2.59 µM (active)
COc1ccccc1C(=O)NCC(=O)OCC(=O)NNC(=O)c1ccc(Br)cc1	-1.96% (inactive)	
COc1ccc2sc(-c3ccc(S(C)(=O)=O)cc3)c(-c3ccc(C(N)=O)cc3)c2c1		25.9 µM (active)
O=S(=O)(c1cccs1)N1CCN(CCOc2ccccc2)CC1	0.979% (inactive)	
CC(=O)OC1CCC2(C)C(=CCC3C4CC(=O)N(O)C(=O)C4(C)CCC32)C1 (stereo not drawn)	-0.584% (inactive)	
CC1CN(C(=O)c2ccc([N+](=O)[O-])s2)CC(C)O1 (stereo not drawn)	4.26% (inactive)	
Cc1nnnn1/C(=C\c1ccccc1)C(=O)OCC(=O)N1CC2(C)CC1CC(C)(C)C2 (stereo not drawn)		16.4 µM (active)
CCOC(=O)Cc1csc(SCC(=O)Nc2ccc(C)cc2F)n1	2.76% (inactive)	
O=C(NCC1CCCO1)c1cc(-c2ccccc2)nc2ccccc12 (stereo not drawn)	7.3% (inactive)	
COc1ccc(-n2nc3c(N4CCC(C(=O)NCc5ccccc5)CC4)nnc(C)c3c2C)cc1	4.26% (inactive)	
CCOc1ncccc1C(=O)OCC(=O)Nc1cccc(S(=O)(=O)N2CCCCCC2)c1	16.2% (inactive)	
O=C(NCc1ccccc1)C1=C[C@@H](c2ccccc2)C[C@@H](OCCCCO)O1		16.4 µM (active)
COCc1nnc(NC(=O)c2ccc3c(c2)OCO3)s1	-0.575% (inactive)	
CCOc1ccc(C(=O)Nc2cc(OC)ccc2OC)cc1	1.23% (inactive)	
CCOC(=O)c1ccccc1NS(=O)(=O)c1c(C)nc2sccn2c1=O	-0.74% (inactive)	
O=C(CCNS(=O)(=O)c1ccccc1)NCCCc1ccccc1	1.7% (inactive)	
Nc1nnc2c(C(F)(F)F)nc3ccccc3n12	-1.13% (inactive)	
Cc1ccc(C)c(NC(=O)C(c2ccccc2)N2CCN(CC(=O)NC3CC3)CC2)c1 (stereo not drawn)	-1.84% (inactive)	
O=S(=O)(Nc1cc(Cl)ccc1N1CCOCC1)c1ccccc1Cl	8.16% (inactive)	
CC(/C=N/NC(=O)c1ccncc1)=C\c1ccco1	-2.95% (inactive)	
COc1ccc(C(=O)N(C)Cc2ccc(OC)c(OC)c2OC)cc1S(=O)(=O)N1CCOCC1	-7.11% (inactive)	
CCSc1nsc(NC(=O)Nc2cccc(C(C)=O)c2)n1		16.4 µM (active)
Cc1c(/C=N/N2C(=O)C3C4C=CC(C4)C3C2=O)c2ccccc2n1C (stereo not drawn)	15.9% (inactive)	
O=C(NNC(=O)c1ccc(Cl)nc1)c1ccc(Br)cc1	-31.3% (inactive)	

SMILES	activity, positive = re-replication	Potency
CCc1ccc2c(c1)C1(NN=C(c3ccccc3)S1)C(=O)N2 (stereo not drawn)		18.4 µM (active)
O=C(Nc1nnc(SCc2ccc(Cl)cc2Cl)s1)C1COc2ccccc2O1 (stereo not drawn)		18.4 µM (active)
Cc1nc(Nc2ccccc2C)c2cnn(C)c2n1	21.9% (inactive)	
COc1nc(-c2ccc(Cl)cc2)ccc1-c1noc(-c2cccs2)n1		6.51 µM (active)
O=C(N[C@H]1C/C=C\C(c2ccc(F)cc2)N(Cc2ccccc2)C(=O)C1)OCC1c2ccccc2-c2ccccc21 (stereo partly drawn)	-15% (inactive)	
O=C(c1ccc(Cl)nc1)N1CCN(S(=O)(=O)c2ccc3c(c2)OCCO3)CC1	-10.9% (inactive)	
O=C1NC(c2ccncc2)Nc2sc3c(c21)CCCC3 (stereo not drawn)	11.3% (inactive)	
Cc1ccnc(SCCn2c(Br)nc3c2c(=O)[nH]c(=O)n3C)n1	-10.4% (inactive)	
COc1cc2c(cc1OC)CN(C(C)C(=O)Nc1cccc(S(=O)(=O)N3CCOCC3)c1)CC2 (stereo not drawn)	1.81% (inactive)	
CCN(CC)S(=O)(=O)c1ccc(Cl)c(NC(=O)c2ccncc2)c1	0.731% (inactive)	
CN1c2ccc([N+](=O)[O-])cc2C(C)(C)C12C=Cc1cc(C(=O)O)ccc1O2 (stereo not drawn)	-11.9% (inactive)	
CCCN(C(=O)CSc1nnc(N)s1)c1c(N)n(Cc2ccccc2)c(=O)[nH]c1=O	0.0358% (inactive)	
Fc1ccccc1-c1cc2cc3c(cc2cn1)OCO3	20.3% (inactive)	
Cc1ccc(S(=O)(=O)N2CCN(C(=O)COC(=O)/C=C/c3cccc(Cl)c3)CC2)c(C)c1	2.86% (inactive)	
Cc1nn(-c2ccccc2)c(C)c1C(=O)OCC(=O)NC(=O)NC1CCCCC1	5.35% (inactive)	
N#CCCN(C(=O)COC(=O)c1ccc2c(c1)OCCO2)c1ccccc1	-3.14% (inactive)	
CCOc1ccc(N2C(=O)CC(N(CCc3ccc(OC)c(OC)c3)C(=S)Nc3ccccc3)C2=O)cc1 (stereo not drawn)		23.1 µM (active)
CCc1[nH]nc(C(=O)N2CCCC(CO)(Cc3ccc(F)cc3F)C2)c1C (stereo not drawn)	2.62% (inactive)	
COC(=O)c1ccc(C)c(NC(=O)Cn2c(C)csc2=O)c1	-4.44% (inactive)	
C[C@H](NS(=O)(=O)c1ccc(Cl)cc1)C(=O)OCC(=O)N1CCOCC1	-7.44% (inactive)	
O=c1c2cc(Br)ccc2nc(-c2cccc(Cl)c2)n1O		2.91 µM (active)
COc1cc(OC)c(C(=O)Nc2ccccc2-c2ccccc2)cc1OC		18.4 µM (active)
CC(C)Cc1nnc(N)s1	-4.14% (inactive)	
CN(C)c1ccc(-n2cccc2/C=C2/SC(=Nc3ccc(F)cc3)NC2=O)cc1	-10.2% (inactive)	
S=C(NCc1ccco1)NCc1ccccc1Cl	2.77% (inactive)	
